Publication PMC5540273 (PLoS ONE, 2017)

Columns and labels:
Settings in all cases: concentration: 1 μM, replicates: in singlicate; n = 1
PIK3C2G = test system: PIK3C2G
PIK3CA = test system: PIK3CA
PIK3CB = test system: PIK3CB
PIK3CD = test system: PIK3CD
PIK3CG = test system: PIK3CG
PIK4CB = test system: T1, PIK4CB
T1 construct: gene PI4KB

PIKFYVE = test system: PIKFYVE
PIM1 = test system: PIM1
PIM2 = test system: PIM2
PIM3 = test system: PIM3
PIP5K1A = test system: PIP5K1A
PIP5K1C = test system: PIP5K1C
PIP5K2B = test system: PIP5K2B
PIP5K2C = test system: T2, PIP5K2C
T2 construct: gene PIP4K2C

PKAC-alpha = test system: T3, PKAC-alpha
T3 construct: gene PRKACA

PKAC-beta = test system: T4, PKAC-beta
T4 construct: gene PRKACB

PKMYT1 = test system: PKMYT1
PKN1 = test system: PKN1
PKN2 = test system: PKN2
PLK1 = test system: PLK1
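Further: KINOMEscan kinase panel screen.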

SMILES | %Inh (PIK3C2G) | %Inh (PIK3CA) | %Inh (PIK3CB) | %Inh (PIK3CD) | %Inh (PIK3CG) | %Inh (PIK4CB) | %Inh (PIKFYVE) | %Inh (PIM1) | %Inh (PIM2) | %Inh (PIM3) | %Inh (PIP5K1A) | %Inh (PIP5K1C) | %Inh (PIP5K2B) | %Inh (PIP5K2C) | %Inh (PKAC-alpha) | %Inh (PKAC-beta) | %Inh (PKMYT1) | %Inh (PKN1) | %Inh (PKN2) | %Inh (PLK1)
Cc1cccc(NC(=O)Nc2ccc(Oc3ncnc4ccn(C)c34)cc2)c1 | 0% | 0% | 0% | 0% | 0% | 0% | 40% | 0% | 0% | 0% | 0% | 49% | 2% | 32% | 0% | 0% | 0% | 0% | 0% | 0%
O=C(Nc1n[nH]c2cc(-c3ccoc3)ccc12)C1CC1 [SB-738481] | 0% | 0% | 13% | 5% | 12% | 8% | 1% | 0% | 0% | 0% | 28% | 0% | 18% | 0% | 0% | 2% | 0% | 0% | 22% | 3%
CC(=O)N1CCN(c2ccc(Nc3nccc(-c4sc(C(C)C)nc4-c4cccc(NS(=O)(=O)c5cccc(Cl)c5)c4)n3)cn2)CC1 [GSK1660437] | 0% | 0% | 13% | 0% | 0% | 0% | 0% | 0% | 0% | 89% | 0% | 15% | 15% | 66% | 0% | 6% | 0% | 57% | 12% | 0%
COc1cccc(NC(=O)NC2CCN(c3ccnc(Nc4cc(OC)c(OC)c(OC)c4)n3)C2)c1 (centres unmarked) [GSK1379763] | 0% | 0% | 0% | 51% | 8% | 78% | 0% | 0% | 0% | 0% | 0% | 57% | 0% | 91.1% | 0% | 0% | 64% | 0% | 0% | 15%
COc1cc(Nc2nccc(-c3c(-c4cccc(NC(=O)c5c(F)cccc5F)c4)nn4ccccc34)n2)cc(OC)c1OC [GSK323521] | 9% | 4% | 16% | 0% | 9% | 11% | 0% | 17% | 0% | 5% | 0% | 45% | 23% | 27% | 0% | 6% | 4% | 12% | 6% | 2%
c1ccc(-c2cnc3nccnn23)cc1 [AH20685] | 0% | 0% | 0% | 0% | 0% | 0% | 0% | 0% | 0% | 9% | 0% | 24% | 13% | 0% | 0% | 0% | 0% | 7% | 0% | 0%
COCCOCCOc1cc2ncc3c4ccc(C#N)cc4[nH]c3c2cc1OC | 12% | 0% | 0% | 0% | 0% | 0% | 47% | 29% | 94% | 49% | 36% | 63% | 74% | 60% | 0% | 0% | 28% | 17% | 63% | 0%
COc1cc2c(cc1OCCN1CCNCC1)ncc1c3ccc(C#N)cc3[nH]c21 | 0% | 8% | 0% | 3% | 31% | 33% | 14% | 10% | 92.2% | 52% | 58% | 1% | 46% | 16% | 0% | 0% | 0% | 61% | 41% | 28%
O=C(Nc1ccccc1F)NC1CCN(c2ccnc(Nc3ccc(F)cc3)n2)CC1 [GSK1379800] | 0% | 1% | 0% | 0% | 3% | 0% | 0% | 0% | 0% | 0% | 1% | 47% | 12% | 23% | 0% | 0% | 7% | 0% | 0% | 0%
O=C(O)C(F)(F)F.O=C(O)C(F)(F)F.O=c1[nH]ccc2nc(N[C@@H]3CCCNC3)nc(Nc3ccc(S(=O)(=O)N4CCOCC4)cc3)c12 [GSK2177277] | 0% | 0% | 0% | 0% | 80% | 59% | 69% | 97.5% | 98.8% | 99.8% | 72% | 76% | 94.4% | 89% | 82% | 86% | 0% | 85% | 96.1% | 38%
